Assay outcomes (PubChem BioAssay)
Most compounds without a hit are left out; they make up all but 2.9% or so of the library.
ATXN viability – Viability Counterscreen for Primary qHTS for Inhibitors of ATXN expression; S2 cells (HEK-293 line with an ATXN2-luciferase reporter) viability, CellTiter-Fluor protease fluorescence, 24 h; Potency, µM (titrated, usually from 56.7 µM), hits mostly cytotoxic; 400,000 compounds, 0.49% hits; further: nearly all actives have a fitted effect of over 40% in size
A549 tox – Nrf2 qHTS screen for inhibitors: counterscreen for cytotoxicity; A549 ARE-Fluc cells, CellTiter-Fluor viability, 18-24 h; Potency, µM (top dose mostly 46 µM), most hits filed as inhibitors; 390,000 compounds, 0.16% hits; AID 504648, 2011
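Cytotoxicity counterscreen: CellTiter-Fluor fluorescence was measured in A549 ARE_Fluc cells after 18-24 h of compound exposure in a concentration series. The subsequent BugLite luminescent read reports ARE-luciferase activity.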
Nrf2 inh – Nrf2 qHTS screen for inhibitors | 360,000 compounds, 2.1% hits | AID 504444, 2011 | Potency, µM (highest dose often 46 µM), actives largely listed as inhibitors | A549 ARE-Fluc reporter, luciferase luminescence, 18-24 h; further: nearly all actives have a fitted effect of over 60% in size
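Reporter: ARE-Fluc in A549. Exposure: 18-24 h, 37 °C, 5% CO2, 5% FBS OPTI-MEM. Readouts: fluorescent cytotoxicity (CellTiter-Fluor), then luminescent Nrf2 signal after BugLite.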
Nrf2 activator – qHTS of Nrf2 Activators; Potency, µM (top dose mostly 46.1 µM), hits mostly activators; AREc32 ARE-luciferase reporter (MCF7-derived line), luminescence, 24 h; 410,000 compounds, 0.31% hits; further: nearly all actives have a fitted effect of over 65% in size
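ARE-driven firefly luciferase activity in AREc32 cells measured after a 24 hr compound exposure at 37 deg C, using Steady-Glo reagent and a 30 min room-temperature hold.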
ATXN2 expr inh – Primary qHTS for Inhibitors of ATXN expression; HEK-293 ATXN2-luciferase reporter, luminescence, 24 h; Potency, µM (series often up to 57 µM), usual class: inhibitors; 360,000 compounds, 0.72% hits; further: nearly all actives have a fitted effect of over 55% in size
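ATXN2-luciferase reporter cells (luciferase flanked by upstream and downstream ATXN2 gene portions) were treated 24 h at 37 °C with compounds at up to 57 uM. SteadyGlo luminescence gave expression; GF-AFC fluorescence gave viability.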
Of the large screens only hits and unclear results are named; the others gave an inactive call. The call rests on the fitted dose curve; in most records, active means well fitted curve in the direction sought with a large enough effect; inconclusive means small, poorly fitted or top-dose-only effect, or another doubt; inactive means no such curve, though single readings can be large; an effect the other way counts as inactive or inconclusive.

NC(=O)c1ccccc1N/C=C/C(=O)c1ccco1	Nrf2 inh inconclusive, Nrf2 activator inconclusive
Cc1ccc(NC(=O)c2cc(S(=O)(=O)N3CCCCC3)cs2)cc1	Nrf2 inh 8.2µM, ATXN2 expr inh inconclusive
c1ccc(CN2CCN(c3nc(-c4ccccc4)nc(-n4ccnc4)n3)CC2)cc1	ATXN viability inconclusive, Nrf2 inh 14.6µM
CC(=O)Nc1ccc(S(=O)(=O)Nc2ccc3nc(C)sc3c2)cc1	Nrf2 inh 16µM
CCN(CC)CCOC(=O)c1ccc(NC(=O)CCCN2C(=O)S/C(=C/c3ccc(OC)cc3)C2=S)cc1	ATXN viability inconclusive, A549 tox inconclusive, Nrf2 inh inconclusive, ATXN2 expr inh 7.1µM
C[C@H](CO)N1C[C@H](C)[C@@H](CN(C)C(=O)Nc2cccc(F)c2)Oc2ncc(Br)cc2C1=O	none (no result: A549 tox, Nrf2 inh)
CC(=O)Oc1ccc2c(c1)OC(c1ccccc1)CC21CC(C)(C)NC(=S)N1 (stereo not drawn)	none
COc1ccccc1OCc1cc(C(=O)N2CCN(C)C(c3ccccc3)C2)no1 (stereo not drawn)	Nrf2 inh inconclusive
CCN(CC)S(=O)(=O)c1nnc(NC(=O)COc2ccccc2)s1	Nrf2 inh inconclusive (no result: ATXN viability, ATXN2 expr inh)
COc1ccc(NC(=S)N2CCC(Cc3ccccc3)CC2)cc1	none
Cc1ccc(/C(N)=N/OC(=O)c2ccc(F)cc2)cc1	Nrf2 inh inconclusive
CCSc1nnc(NC(=O)C(C)(C(F)(F)F)C(F)(F)F)s1	A549 tox inconclusive, Nrf2 inh 16µM, ATXN2 expr inh inconclusive
CCC(CC)NC(=O)Nc1ccccc1C	none
Cc1cc(/C=C2\SC(=Nc3ccccc3)NC2=O)c(C)n1-c1ccc(S(N)(=O)=O)cc1	A549 tox 8.2µM, ATXN2 expr inh inconclusive (no result: Nrf2 inh)
Cc1ccc(NC(=O)c2cc(S(=O)(=O)N3CCOCC3)cs2)cc1	none
CC(C)C(=O)C1=Cc2cccc([N+](=O)[O-])c2OC1N1CCOCC1 (stereo not drawn)	Nrf2 activator inconclusive
C[C@@H]1CN([C@H](C)CO)S(=O)(=O)c2ccc(Br)cc2O[C@@H]1CN(C)C(=O)Nc1ccc(C(F)(F)F)cc1	ATXN viability 22.4µM, ATXN2 expr inh inconclusive (no result: A549 tox, Nrf2 inh)
CC1(C)COC(/C=C/c2cccc([N+](=O)[O-])c2)=N1	ATXN viability inconclusive, A549 tox inconclusive, Nrf2 inh inconclusive, Nrf2 activator 12.6µM, ATXN2 expr inh inconclusive
COc1ccc(S(=O)(=O)Oc2ccccc2C(N)=O)cc1	none
Cc1cc(Sc2nnc(N)s2)c2ccccc2n1	ATXN viability 25.1µM, Nrf2 inh inconclusive, ATXN2 expr inh inconclusive
Cc1ccc(C(=O)O/N=C(\N)c2ccccn2)cc1	Nrf2 inh inconclusive, ATXN2 expr inh 13µM
COCc1nnc(NC(=O)C2CC(=O)N(c3ccc(C)c(Cl)c3)C2)s1 (stereo not drawn)	none
Cc1onc(-c2ccccc2Cl)c1C(=O)N1CCC(C)CC1	ATXN viability inconclusive
Fc1ccc(NC(=S)NNc2ncc(C(F)(F)F)cc2Cl)c(F)c1	A549 tox inconclusive, Nrf2 inh inconclusive, ATXN2 expr inh 14.1µM
O=C(CSc1ccccn1)Nc1nonc1[N+](=O)[O-]	ATXN viability 13µM, Nrf2 inh inconclusive (no result: ATXN2 expr inh)
Cc1nn(Cc2ccc(Cl)cc2Cl)c(C)c1NC(=O)c1sc2ccccc2c1Cl	ATXN viability inconclusive
Cc1ccccc1Nc1nc(Nc2ccccc2C)nc(SC2=NCCS2)n1	ATXN viability inconclusive, Nrf2 inh 26µM, ATXN2 expr inh inconclusive
CC(=O)c1ccc(OCCCC(=O)Nc2ccc(C)c(S(=O)(=O)N3CCCCC3)c2)cc1	ATXN viability inconclusive, Nrf2 inh 18.4µM, ATXN2 expr inh inconclusive
CCc1cc(C(=O)N2CCCC(C(=O)c3ccc(Cl)cc3)C2)no1 (stereo not drawn)	none
Cn1c(/C=N/Nc2nc3ccccc3[nH]2)nc2ccccc21	Nrf2 inh inconclusive
CCC(C)[C@H](NC(=O)N1CCN(c2cccc(C(F)(F)F)c2)CC1)C(=O)OC (stereo partly drawn)	Nrf2 inh 18µM
Cc1ccccc1NC(=O)N1CCCC(c2nc(-c3ccc(C(C)C)cc3)no2)C1 (stereo not drawn)	ATXN viability inconclusive, A549 tox inconclusive, Nrf2 inh 5.8µM
COc1cc2c(cc1OC)C1(Nc3c-2c(-c2ccccc2)nn3-c2ccccc2)C(=O)Nc2ccccc21 (stereo not drawn)	A549 tox inconclusive, Nrf2 inh inconclusive
CC(C)C[C@H]1CN=C(Nc2ccccc2)N1CC1CCC(C(C)(C)C)CC1 (stereo partly drawn)	ATXN viability 22µM, ATXN2 expr inh inconclusive
C[C@@H]1CN([C@@H](C)CO)C(=O)c2cc(C#CC3CCCCC3)cnc2O[C@@H]1CN(C)S(=O)(=O)c1ccc(F)cc1	ATXN viability 20µM, ATXN2 expr inh inconclusive (no result: A549 tox, Nrf2 inh)
CC(=O)OCC(=O)[C@@]1(O)CC[C@H]2[C@@H]3CCC4=CC(=O)C=C[C@]4(C)[C@H]3C(=O)C[C@@]21C	Nrf2 inh inconclusive (no result: ATXN2 expr inh)
O=C(CSc1nnc(COc2ccc(Cl)cc2)n1Cc1ccco1)c1ccccc1F	A549 tox inconclusive, Nrf2 inh 13µM
CN(C)C(CNC(=O)c1ccc(S(=O)(=O)Nc2ccccc2)cc1)c1ccco1 (stereo not drawn)	none
Cc1cc(C)nc(-n2nc(C)c3c2NC(=O)CC3c2ccccc2OC(C)C)n1 (stereo not drawn)	ATXN2 expr inh inconclusive (no result: ATXN viability)
COc1cc(-c2coc3c(C(=O)NCc4ccc(OC)c(OC)c4)cccc23)ccc1O	ATXN viability 16µM, ATXN2 expr inh inconclusive (no result: A549 tox, Nrf2 inh)
COc1ccc(-n2c(SCC#N)nnc2-c2ccc(NS(=O)(=O)c3ccc(C)cc3)cc2)cc1	Nrf2 inh 10.3µM
COC(=O)c1cccc(NC(=O)Nc2ccc(Cl)cc2)c1	none
Cc1cc(C(=O)NNC(=O)/C=C/c2ccc(F)cc2)c(C)o1	none
CCCCCCOC(=O)NC(=N)c1ccc(NCc2nc3cc(C(=O)N(CCC(=O)OCC)c4ccccn4)ccc3n2C)cc1	ATXN viability 31.6µM, ATXN2 expr inh 31.6µM (no result: A549 tox, Nrf2 inh, Nrf2 activator)
CCOc1ccccc1N(CC(=O)NC1CCCC1)S(=O)(=O)c1ccc(C)cc1	Nrf2 inh 14.6µM
Cc1cc(C)cc(NC(=O)Nc2c(Br)cnn2C)c1	none (no result: ATXN2 expr inh)
O=C(CSc1ccc(-c2cccs2)nn1)Nc1ccccc1C(F)(F)F	none (no result: ATXN viability, ATXN2 expr inh)
Cc1nc2ccc(NS(=O)(=O)c3ccccc3F)cc2s1	Nrf2 inh inconclusive (no result: ATXN2 expr inh)
Cc1cc(N/C=C/C(=O)c2ccccc2)ccc1Br	Nrf2 inh inconclusive, Nrf2 activator 5.6µM (no result: ATXN2 expr inh)
